# Measured values from PubChem BioAssay AID1159580 (chemical genetic matrix, 2015).
# About 2,000 (36%) of roughly 5,500 compounds were called active. Roughly 18% stayed inconclusive and do not appear here. The list shows a part of the results. A number with no mark means an inactive call. Rule as the data show it: active = normalized growth mostly below about 0.91 (no sharp cut-off); inconclusive = no clear call, values can overlap the other calls; inactive = mostly above about 0.92.
# Test: chemical genetic growth profiling, strain panel (AID 1159580);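 also: tested at 20 µM; growth read once vehicle control cultures reached saturation at 30 °C; 1 = growth at the plate median or of vehicle wells; lower values mean less growth of the strain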
# Conditions: growth OD
smiles,measurement,setting,value
Cc1cc(O)c2c(c1O)C(=O)c1c(O)cc(C)c(O)c1C2=O,normalized growth,"S. cerevisiae deletion strains, locus YJR075W, strain HOC1, hits give low values",1.01
same,normalized growth,"S. cerevisiae deletion strains, locus YKL009W, strain mrt4, hits give low values",1.05
same,normalized growth,"S. cerevisiae deletion strains, locus YKL068W, hits give low values",0.995
same,normalized growth,"S. cerevisiae deletion strains, locus YKL085W, strain MDH1 (second series), hits give low values",1.01
same,normalized growth,"S. cerevisiae deletion strains, locus YKL085W, strain MDH1, hits give low values",1.01
same,normalized growth,"S. cerevisiae deletion strains, locus YKL160W, strain elf1, hits give low values",0.985
same,normalized growth,"S. cerevisiae deletion strains, locus YKL190W, strain CNB1, hits give low values",0.984
same,normalized growth,"S. cerevisiae deletion strains, locus YKR001C, strain vps1, hits give low values",0.971
same,normalized growth,"S. cerevisiae deletion strains, locus YKR026C, strain gcn3, hits give low values",0.979
same,normalized growth,"S. cerevisiae deletion strains, locus YKR091W, strain srl3, hits give low values",0.968
same,normalized growth,"S. cerevisiae deletion strains, locus YLL001W, strain dnm1, hits give low values",0.966
same,normalized growth,"S. cerevisiae deletion strains, locus YLL026W, hits give low values",0.988
same,normalized growth,"S. cerevisiae deletion strains, locus YLL041C, strain sdh2, hits give low values",0.981
same,normalized growth,"S. cerevisiae deletion strains, locus YLR027C, strain aat2, hits give low values",0.966
same,normalized growth,"S. cerevisiae deletion strains, locus YLR039C, strain RIC1, hits give low values",0.635 (active)
same,normalized growth,"S. cerevisiae deletion strains, locus YLR058C, strain SHM2, hits give low values",0.93
same,normalized growth,"S. cerevisiae deletion strains, locus YLR102C, strain apc9, hits give low values",0.999
same,normalized growth,"S. cerevisiae deletion strains, locus YLR113W, strain HOG1, hits give low values",1.03
same,normalized growth,"S. cerevisiae deletion strains, locus YLR221C, strain rsa3, hits give low values",0.948
same,normalized growth,"S. cerevisiae deletion strains, locus YLR258W, strain gsy2, hits give low values",0.977
same,normalized growth,"S. cerevisiae deletion strains, locus YLR262C, strain YPT6 (second series), hits give low values",0.887
same,normalized growth,"S. cerevisiae deletion strains, locus YLR262C, strain YPT6, hits give low values",0.675
same,normalized growth,"S. cerevisiae deletion strains, locus YLR268W, strain sec22, hits give low values",0.964
same,normalized growth,"S. cerevisiae deletion strains, locus YLR320W, strain mms22, hits give low values",0.965
same,normalized growth,"S. cerevisiae deletion strains, locus YLR330W, strain CHS5, hits give low values",0.956
same,normalized growth,"S. cerevisiae deletion strains, locus YLR342W, strain FKS1 (second series), hits give low values",0.981
same,normalized growth,"S. cerevisiae deletion strains, locus YLR342W, strain FKS1, hits give low values",0.98
same,normalized growth,"S. cerevisiae deletion strains, locus YLR357W, strain rsc2, hits give low values",0.976
same,normalized growth,"S. cerevisiae deletion strains, locus YLR370C, strain arc18, hits give low values",0.987
same,normalized growth,"S. cerevisiae deletion strains, locus YLR371W, strain rom2, hits give low values",1
same,normalized growth,"S. cerevisiae deletion strains, locus YLR384C, strain iki3, hits give low values",0.962
same,normalized growth,"S. cerevisiae deletion strains, locus YLR418C, strain cdc73, hits give low values",1.02
same,normalized growth,"S. cerevisiae deletion strains, locus YML016C, strain PPZ1, hits give low values",0.958
same,normalized growth,"S. cerevisiae deletion strains, locus YML032C, strain rad52, hits give low values",0.974
same,normalized growth,"S. cerevisiae deletion strains, locus YML120C, strain ndi1, hits give low values",0.912 (active)
same,normalized growth,"S. cerevisiae deletion strains, locus YML124C, strain tub3, hits give low values",0.997
same,normalized growth,"S. cerevisiae deletion strains, locus YMR058W, strain fet3, hits give low values",0.923
same,normalized growth,"S. cerevisiae deletion strains, locus YMR078C, strain ctf18, hits give low values",0.981
same,normalized growth,"S. cerevisiae deletion strains, locus YMR125W, strain sto1, hits give low values",0.99
same,normalized growth,"S. cerevisiae deletion strains, locus YMR129W, hits give low values",0.981
same,normalized growth,"S. cerevisiae deletion strains, locus YMR205C, strain PFK2, hits give low values",0.993
same,normalized growth,"S. cerevisiae deletion strains, locus YMR223W, strain ubp8, hits give low values",0.989
same,normalized growth,"S. cerevisiae deletion strains, locus YMR231W, strain pep5, hits give low values",0.959
same,normalized growth,"S. cerevisiae deletion strains, locus YMR263W, strain SAP30, hits give low values",1.01
same,normalized growth,"S. cerevisiae deletion strains, locus YMR307W, strain GAS1, hits give low values",0.778
same,normalized growth,"S. cerevisiae deletion strains, locus YNL067W, strain RPL9B, hits give low values",0.991
same,normalized growth,"S. cerevisiae deletion strains, locus YNL071W, strain lat1, hits give low values",0.984
same,normalized growth,"S. cerevisiae deletion strains, locus YNL128W, strain TEP1, hits give low values",0.96
same,normalized growth,"S. cerevisiae deletion strains, locus YNL153C, strain GIM3, hits give low values",0.965
same,normalized growth,"S. cerevisiae deletion strains, locus YNL183C, strain NPR1, hits give low values",0.951
same,normalized growth,"S. cerevisiae deletion strains, locus YNL209W, strain ssb2, hits give low values",0.969
same,normalized growth,"S. cerevisiae deletion strains, locus YNL233W, strain BNI4, hits give low values",0.982
same,normalized growth,"S. cerevisiae deletion strains, locus YNL248C, strain rpa49, hits give low values",0.95
same,normalized growth,"S. cerevisiae deletion strains, locus YNL250W, strain rad50, hits give low values",0.974
same,normalized growth,"S. cerevisiae deletion strains, locus YNL271C, strain bni1, hits give low values",0.987
same,normalized growth,"S. cerevisiae deletion strains, locus YNL298W, strain CLA4, hits give low values",0.98
same,normalized growth,"S. cerevisiae deletion strains, locus YNL307C, strain MCK1, hits give low values",1.01
same,normalized growth,"S. cerevisiae deletion strains, locus YNL322C, strain KRE1 (second series), hits give low values",0.944
same,normalized growth,"S. cerevisiae deletion strains, locus YNL322C, strain KRE1, hits give low values",0.984
same,normalized growth,"S. cerevisiae deletion strains, locus YNR049C, strain mso1, hits give low values",0.965
same,normalized growth,"S. cerevisiae deletion strains, locus YNR052C, strain pop2, hits give low values",0.98
same,normalized growth,"S. cerevisiae deletion strains, locus YOL006C, strain TOP1, hits give low values",0.491 (active)
same,normalized growth,"S. cerevisiae deletion strains, locus YOL012C, strain htz1",1.11
same,normalized growth,"S. cerevisiae deletion strains, locus YOL147C, strain pex11, hits give low values",1
same,normalized growth,"S. cerevisiae deletion strains, locus YOR001W, strain rrp6, hits give low values",0.962
same,normalized growth,"S. cerevisiae deletion strains, locus YOR061W, strain CKA2, hits give low values",0.934
same,normalized growth,"S. cerevisiae deletion strains, locus YOR069W, strain VPS5, hits give low values",0.975
same,normalized growth,"S. cerevisiae deletion strains, locus YOR070C, strain gyp1, hits give low values",0.972
same,normalized growth,"S. cerevisiae deletion strains, locus YOR080W, strain dia2, hits give low values",0.974
same,normalized growth,"S. cerevisiae deletion strains, locus YOR083W, strain WHI5, hits give low values",0.964
same,normalized growth,"S. cerevisiae deletion strains, locus YOR106W, strain vam3, hits give low values",0.937
same,normalized growth,"S. cerevisiae deletion strains, locus YOR136W, strain idh2, hits give low values",1.01
same,normalized growth,"S. cerevisiae deletion strains, locus YOR144C, strain elg1, hits give low values",0.988
same,normalized growth,"S. cerevisiae deletion strains, locus YOR184W, strain ser1, hits give low values",1.02
same,normalized growth,"S. cerevisiae deletion strains, locus YOR231W, strain MKK1, hits give low values",0.996
same,normalized growth,"S. cerevisiae deletion strains, locus YOR265W, strain rbl2, hits give low values",0.971
same,normalized growth,"S. cerevisiae deletion strains, locus YOR270C, strain vph1, hits give low values",0.841
same,normalized growth,"S. cerevisiae deletion strains, locus YOR290C, strain snf2, hits give low values",0.914
same,normalized growth,"S. cerevisiae deletion strains, locus YOR316C, strain cot1, hits give low values",0.997
same,normalized growth,"S. cerevisiae deletion strains, locus YPL051W, strain arl3, hits give low values",0.953
same,normalized growth,"S. cerevisiae deletion strains, locus YPL055C, strain LGE1, hits give low values",1.01
same,normalized growth,"S. cerevisiae deletion strains, locus YPL078C, strain atp4, hits give low values",0.982
same,normalized growth,"S. cerevisiae deletion strains, locus YPL106C, strain sse1, hits give low values",0.953
same,normalized growth,"S. cerevisiae deletion strains, locus YPL240C, strain hsp82, hits give low values",0.98
same,normalized growth,"S. cerevisiae deletion strains, locus YPL241C, strain CIN2, hits give low values",0.995
same,normalized growth,"S. cerevisiae deletion strains, locus YPL256C, strain CLN2, hits give low values",0.993
same,normalized growth,"S. cerevisiae deletion strains, locus YPR119W, strain clb2, hits give low values",0.986
same,normalized growth,"S. cerevisiae deletion strains, locus YPR141C, strain kar3, hits give low values",0.978
same,normalized growth,"S. cerevisiae deletion strains, locus YPR163C, strain tif3, hits give low values",1
same,normalized growth,"S. cerevisiae deletion strains, locus YPR167C, strain met16, hits give low values",0.989
same,normalized growth,"S. cerevisiae deletion strains, strain wtn01, hits give low values",0.998
same,normalized growth,"S. cerevisiae strains, strain wild type, hits give low values",0.989
